Results filed as inconclusive are left out. A call without a number means that no potency is given here. Calls of active or inactive are those of the source. Calls follow the shape of the dose curve; as a rule, active = well fitted curve in the direction sought with a large enough effect; inconclusive = small, poorly fitted or top-dose-only effect, or another doubt; inactive = no such curve, though single readings can be large; an effect the other way counts as inactive or inconclusive.

Sequence of Glutathione peroxidase 1 (Homo sapiens) (P07203 whole entry, looked up): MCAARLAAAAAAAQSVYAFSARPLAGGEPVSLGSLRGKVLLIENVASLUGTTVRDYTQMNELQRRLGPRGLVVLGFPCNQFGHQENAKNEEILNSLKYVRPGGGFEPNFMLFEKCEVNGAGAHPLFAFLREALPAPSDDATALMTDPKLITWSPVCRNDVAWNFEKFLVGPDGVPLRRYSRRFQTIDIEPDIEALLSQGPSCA

System in the first experiment: not listed separately
Put plainly: Viability counterscreen for agonist of constitutive androstane receptor (CAR) against the NCATS DSHEA and TCM libraries (AID 1794838).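 Also: HepG2 cells with CYP2B6 reporter and hCAR plus 0.75 µM PK11195 antagonist.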 Also: potency is read from the fitted curve at half-maximal effect. The settings on record: HepG2 cell viability counterscreen, CAR agonist assay, co-treated with 0.75 µM CAR antagonist; series mostly up to 40 µM. In short, it runs like this:
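Viability by CellTiter-Fluor fluorescence, 405/540 nm, after 1 h at 37C. HepG2-CYP2B6-hCAR cells were exposed 24 h to test substances in presence of 0.75 uM PK11195 (final).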
(In general: A counterscreen serves to expose hits that act by an unwanted route or on another target.)
Turning to `Cc1cc2nc3c(=O)[nH]c(=O)nc-3n(CC(O)C(O)C(O)CO)c2cc1C` (stereo not drawn), the Potency was 25.1 µM (active). `OC[C@H]1O[C@@H](OCCc2ccc(O)cc2)[C@H](O)[C@@H](O)[C@H]1O`: the Potency result was “inactive”. Turning to `O=c1cc(-c2ccc(O)c(O)c2)oc2cc(O)cc(O)c12`, the Potency result is “inactive”.

System in the next experiment: not listed separately
As to the kind of experiment: HepG2 viability counterscreen (readout 2: ATP content) against the NCATS DSHEA and TCM libraries (AID 1794840). To be noted: ATP content luminescence; series mostly up to 27.3 µM. In short, it runs like this:
(§1)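 1,000 HepG2 cells/well, 4 h attach; compounds ~24 h, 37C/5% CO2. Readout 1: GF-AFC 25 uM final, 30 min, fluorescence 380/510 nm. Readout 2: CellTiter-Glo, 30 min RT, luminescence.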
Regarding `Cc1cc2nc3c(=O)[nH]c(=O)nc-3n(CC(O)C(O)C(O)CO)c2cc1C` (stereo not drawn), the outcome was inactive. For the compound `CC(C)(CO)[C@@H](O)C(=O)NCCC(=O)O`, the outcome was inactive. As for `O=c1cc(-c2ccc(O)c(O)c2)oc2cc(O)cc(O)c12`, the result was inactive.

System in a further experiment: not listed separately
Put plainly: HepG2 viability counterscreen (readout 1: protease activity) against the NCATS DSHEA and TCM libraries (AID 1794841).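 Also: cells exposed to compounds for about 24 h before the protease read.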 To be noted: qHTS concentration series; series mostly up to 27.3 µM. Put shortly:
as §1
For the compound `Cc1cc2nc3c(=O)[nH]c(=O)nc-3n(CC(O)C(O)C(O)CO)c2cc1C` (stereo not drawn), the call was inactive.

In the case of `CC(C)(CO)[C@@H](O)C(=O)NCCC(=O)O`, the compound was classed as inactive. As to `O=c1cc(-c2ccc(O)c(O)c2)oc2cc(O)cc(O)c12`, the outcome was inactive.

Another experiment addresses Glutathione peroxidase 1 (Homo sapiens) (UniProt P07203). As to the kind of experiment: Primary qHTS Assay for Inhibitors of Recombinant Selenoprotein Glutathione Peroxidase 1 (GPX1) (AID 1845191). Also: nearly all actives have a fitted effect of over 65% in size. To be noted: recombinant GPX1, GR-coupled NADPH fluorescence, 15 min; series mostly up to 48.8 µM. Put shortly: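 GR-coupled readout: NADPH consumption tracked by fluorescence, ex 340/em 450 nm, at t=0 and after 15 min at RT. Final mix 10 nM GPX1, 1 mM GSH, 0.5 mM CHP, 0.5 mM NADPH, 100 nM GR, 0.01% BSA, following 30 min enzyme–compound preincubation.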
In the case of `NC(=O)c1noc([C@H](CCCC2CCCCC2)CC(=O)NO)n1`, the Potency entry is “inactive”. As for `Cc1cc2c(cc1C1(c3ccc(C(=O)O)cn3)CC1)C(C)(C)CCC2(C)C`, the Potency entry is “inactive”. The same measure, in the same setting: as for `Cc1cc2nc3c(=O)[nH]c(=O)nc-3n(CC(O)C(O)C(O)CO)c2cc1C` (stereo not drawn), the entry is “inactive”; as for `CN(C)CC[C@H](CSc1ccccc1)Nc1ccc(S(=O)(=O)NC(=O)c2ccc(N3CCN(Cc4ccccc4-c4ccc(Cl)cc4)CC3)cc2)cc1[N+](=O)[O-]`, “inactive”; as for `COc1ccc(-c2ccc3ncc4c(c3c2)n(-c2ccc(N3CCNCC3)c(C(F)(F)F)c2)c(=O)n4C)cn1`, “inactive”. As to `O=C1CCCC(=O)C1C(=O)c1ccc(C(F)(F)F)cc1[N+](=O)[O-]`, the Potency entry was “inactive”. Take `CCCCC(F)(F)[C@@]1(O)CC[C@H]2[C@H](CC(=O)[C@@H]2CCCCCCC(=O)O)O1`: the Potency entry was “inactive”. Take `O=C(c1ccc(C(=O)N2CCC(N3CCCC3)CC2)c(Nc2ccccc2)c1)N1CCC(N2CCCC2)CC1`: the Potency entry is “inactive”. Consider `CCC(c1ccc(O)cc1)C(CC)c1ccc(O)cc1` (stereo not drawn), for which the Potency entry was “inactive”. Consider `O=C(NCCCCN1CCOCC1)c1cc2ccccc2o1`, for which the Potency entry was “inactive”. As for `COC(=O)[C@H](c1ccccc1Cl)N1CCc2sccc2C1`, the Potency entry is “inactive”. As for `CN1CCN(c2cccc(Nc3nc4c(-c5ccc(S(C)(=O)=O)cc5)cccn4n3)c2)CC1`, the Potency result was “inactive”. On to `CC(C)C[C@@H](C(=O)N[C@H](C(=O)OC1CCCC1)c1ccccc1)[C@H](O)C(=O)NO`, for which the Potency entry is “inactive”. Regarding `CN1c2ccccc2C(=O)N2CCc3c([nH]c4ccccc34)C21` (stereo not drawn), the Potency entry was “inactive”. Regarding `CC(=O)NCCC(=O)N[C@@H](CCC(N)=O)C(=O)N[C@@H](CO)C(=O)N[C@@H](CCC(N)=O)C(=O)N[C@@H](CCC(N)=O)C(=O)N[C@H](C(=O)N[C@@H](Cc1ccccc1)C(=O)N[C@]1(C)CCCCCCC=CCCC[C@@](C)(C(=O)N[C@@H](CCC(N)=O)C(=O)N[C@@H](CC(N)=O)C(N)=O)NC(=O)[C@H](CC(C)C)NC(=O)[C@H](CC(C)C)NC(=O)[C@@H](CCCNC(=N)N)NC(=O)[C@H](Cc2c[nH]c3ccccc23)NC(=O)[C@H](CC(C)C)NC(=O)[C@H](CC(N)=O)NC1=O)[C@H](C)O`, the Potency entry was “inactive”. On the same count and under the same terms, as for `Nc1ccn([C@@H]2O[C@H](CO)[C@@H](O)[C@H]2O)c(=O)n1`, the entry is “inactive”; as for `CC1=C[C@@H]2[C@@H]([C@@H](O)C[C@@]3(C)[C@H]2C[C@@H](C)[C@]3(O)C(=O)CO)[C@@]2(C)Cc3cnn(-c4ccccc4)c3C=C12`, “inactive”. As to `Cc1cnc(CNC(=O)c2c(=O)c3ccc(N4CCCN(C)CC4)nc3n3c2sc2ccccc23)cn1`, the outcome is “inactive [at 9.52 µM]”. In the case of `CN1C(=O)C(Cc2c[nH]c3ccccc23)NC1=S` (stereo not drawn), the Potency entry was “inactive”. On the same count and under the same terms, as for `O=C(CO)N1CCC(c2[nH]nc(-c3ccc(Cl)cc3)c2-c2ccncn2)CC1`, the entry is “inactive”.

For `C[C@]12CC[C@@H]3c4ccc(O)cc4CC[C@H]3[C@H]1[C@@H](O)[C@@H](O)[C@H]2O`, the Potency entry was “inactive”. Take `CN1CCN2c3ncccc3Cc3ccccc3C2C1` (stereo not drawn): the Potency entry is “inactive”. As for `CCN(CCO)CCCOc1ccc2c(Nc3cc(CC(=O)Nc4cccc(F)c4)[nH]n3)ncnc2c1`, the Potency entry is “inactive”. For `CC(C)(CO)[C@@H](O)C(=O)NCCC(=O)O`, the Potency result is “inactive”.

As to `O=C(O)c1ccc(O)c2ncc(N3CCOCC3)cc12`, the Potency result is “inactive”. Turning to `OC(c1cc(C(F)(F)F)nc2c(C(F)(F)F)cccc12)C1CCCCN1` (stereo not drawn), the Potency result was “inactive”. Consider `COc1nccc(-c2c(-c3ccc(F)cc3)ncn2C2CCNCC2)n1`, for which the Potency result is “inactive”. Turning to `C=CCc1cccc(C=NNC(=O)CN2CCN(Cc3ccccc3)CC2)c1O`, the Potency entry is “inactive”.

As for `CCNC(=O)c1noc(-c2cc(C(C)C)c(O)cc2O)c1-c1ccc(CN2CCOCC2)cc1`, the Potency entry is “inactive”.

Values taken from PubChem BioAssay (NCATS).
